# Hit rate of the full screen: of about 66,000 compounds, about 960 (1.5%) showed an effect of 50% or more. The sample holds strong results, similar compounds and a random draw of the others, so the mix is not that of the screen.
# Tested on: Trypanosoma brucei
# Assay: Trypanosoma brucei 72 hour study
# Type: functional, organism-based
# Parameters: scale not given: in the data most compounds retested in dose-response had high values
compound,measurement,setting,value
CN(C)C(=O)CN1CCC2(COCc3cnc(-c4cccnc4)nc32)C1.O=C(O)C(F)(F)F.O=C(O)C(F)(F)F (centres undefined),Percent Effect,"30.3 µM, […]",-72.36%
CN(C)C(=O)c1n[nH]c2c1CN(CC1CCCCC1)C2.O=C(O)C(F)(F)F.O=C(O)C(F)(F)F,Percent Effect,"30.3 µM, […]",-36.34%
N#Cc1c(Cl)nsc1N1CCN(CC2CCCCC2)CC1,Percent Effect,"30.3 µM, […]",100.2%
CC(C)(C)CCN1CCN(c2snc(Cl)c2C#N)CC1,Percent Effect,"30.3 µM, […]",100.4%
CC(=O)N1CCN(CCNc2snc(Cl)c2C#N)CC1,Percent Effect,"30 µM, 30.03 µM",1.028%
CC(=O)N1CCN(C(=O)CCNc2snc(Cl)c2C#N)CC1,Percent Effect,"30 µM, 30.03 µM",-13.74%
N#Cc1c(Cl)nsc1N1CCN(CC2CC2)CC1,Percent Effect,"30.3 µM, […]",-23.59%
N#Cc1c(Cl)nsc1NCc1ccc(N2CCC(CO)CC2)cc1,Percent Effect,"30 µM, 30.03 µM",-28.26%
CC(C)COCC1CN(C(=O)c2cscn2)Cc2ncn(C)c21.O=C(O)C(F)(F)F (centres undefined),Percent Effect,"30.3 µM, […]",-83.42%
CN(C)CCOCc1cncc2c1CCN(Cc1ccccn1)C2.O=C(O)C(F)(F)F.O=C(O)C(F)(F)F.O=C(O)C(F)(F)F,Percent Effect,"30.3 µM, […]",-28.23%
Cc1nc(CN2CC[C@H]3[C@@H]2CCC(=O)N3c2cnn(C)c2)cs1.O=C(O)C(F)(F)F,Percent Effect,"30.3 µM, […]",-10.95%
Cc1ccc(CN(CCCn2ccnc2)Cc2c[nH]nc2C(C)(C)C)s1.O=C(O)CC(O)(CC(=O)O)C(=O)O,Percent Effect,"30.3 µM, […]",-172%
Cc1ccc(C(NC(=O)C2CC2)c2cccc(S(C)(=O)=O)c2)cc1 (centres undefined),Percent Effect,"30 µM, 30.03 µM",-25.5%
CS(=O)(=O)CCNC(=O)Nc1sc2ccccc2c1Cl,Percent Effect,"30.3 µM, […]",-157.9%
CN(C)C(=O)CCNC(=O)Nc1sc2ccccc2c1Cl,Percent Effect,"30.3 µM, […]",-534.4%
CN(C)CC(C)(O)CNC(=O)Nc1sc2ccccc2c1Cl (centres undefined),Percent Effect,"30.3 µM, […]",103.3%
Cn1nc(COCC2CC2)c2c1CCN(Cc1cccs1)C2.O=C(O)C(F)(F)F,Percent Effect,"30.3 µM, […]",-72.61%
O=C(O)C(F)(F)F.c1cncc(N2CCCn3nnc(COCC4CC4)c3C2)c1,Percent Effect,"30.3 µM, […]",-2.195%
CN(C)CCN1C(=O)CCCC12CCCN(C(=O)c1cc[nH]n1)C2.O=C(O)C(F)(F)F (centres undefined),Percent Effect,"30.3 µM, […]",-2.017%
CCOc1ncccc1CNC(=O)NC(C)Cn1cccn1 (centres undefined),Percent Effect,10 µM,-0.2891%
same,Percent Effect,"30.3 µM, […]",0.8601%
Cc1cc(C)n(C2CCCN(C(=O)c3cccc(F)c3F)C2)n1 (centres undefined),Percent Effect,"30 µM, 30.03 µM",-91.58%
Cc1nc(C)n(C2CCCN(C(=O)c3ccc(F)cc3F)C2)n1 (centres undefined),Percent Effect,"30 µM, 30.03 µM",1.062%
Cc1cc(C)n(C2CCCN(C(=O)c3ccc(F)cc3F)C2)n1 (centres undefined),Percent Effect,"30 µM, 30.03 µM",59.51%
Cn1cc(N2C(=O)CC[C@@H]3[C@H]2CCN3CC2CCOCC2)cn1.O=C(O)C(F)(F)F,Percent Effect,"30.3 µM, […]",-7.648%
CC(=O)N1CCC2(CCN(Cc3ccccn3)C2=O)C1.O=C(O)C(F)(F)F (centres undefined),Percent Effect,"30 µM, 30.03 µM",1.584%
Clc1cc(Cl)cc(CN2CCC(NCc3cc[nH]n3)CC2)c1,Percent Effect,"30.3 µM, […]",90.13%
Clc1cc(Cl)cc(CN2CCC(NCc3ncc[nH]3)CC2)c1,Percent Effect,"30.3 µM, […]",-65.03%
Clc1cccc(N2CCC(NCc3cc[nH]n3)C2)c1 (centres undefined),Percent Effect,"30 µM, 30.03 µM",15.76%
Cc1ccc(CN2CCc3ncc(CNC(=O)C4CCC4)n3CC2)o1.O=C(O)C(F)(F)F,Percent Effect,"30.3 µM, […]",-36.54%
CCC(CNC(=O)c1ccccn1)N1CCc2ccccc2C1 (centres undefined),Percent Effect,"30 µM, 30.03 µM",-43.95%
CCC(C)(C)n1nnnc1C(c1cccs1)N1CCc2ccccc21 (centres undefined),Percent Effect,"30.3 µM, […]",72.61%
CCC(C)(C)n1nnnc1C(c1cccs1)N1CCCCC1 (centres undefined),Percent Effect,"30.3 µM, […]",13.9%
Cc1noc(C)c1C(=O)NCC(C)N1CCc2ccccc21 (centres undefined),Percent Effect,10 µM,-61.25%
CCC(C)(C)n1nnnc1C(c1cccs1)N1CCc2ccccc2C1 (centres undefined),Percent Effect,"30.3 µM, […]",99.92%
COc1ccc(-c2n[nH]c(C)c2CC(=O)N2CCOCC2)cc1,Percent Effect,"30 µM, 30.03 µM",6.943%
CNC(=O)c1cc2c(nc1NCC1CC1)CCN(S(C)(=O)=O)CC2.O=C(O)C(F)(F)F,Percent Effect,"30 µM, 30.03 µM",-3.721%
Cc1csc(C(=O)N2CC[C@H](Oc3cccnc3C)[C@@H](O)CC2)c1,Percent Effect,"30.3 µM, […]",-24.66%
COc1ccc(CN2CCn3cccc3C2C)cc1F (centres undefined),Percent Effect,"30 µM, 30.03 µM",11.74%
CC(C)c1ccc(CN2C(=O)C3(CCNCC3)Nc3ccccc32)cc1,Percent Effect,"30 µM, 30.03 µM",101.9%
C=Cc1ccc(CN2C(=O)C3(CCNCC3)Nc3ccccc32)cc1,Percent Effect,"30 µM, 30.03 µM",-41.13%
CN1CC2(CCN(Cc3cccc(C#N)c3)CC2)CC1=O,Percent Effect,"30 µM, 30.03 µM",-2.169%
N#Cc1cccc(CN2C(=O)C3(CCNCC3)Nc3ccccc32)c1,Percent Effect,"30 µM, 30.03 µM",83.34%
N#Cc1cccc(CN2C(=O)c3ccccc3CS2(=O)=O)c1,Percent Effect,"30 µM, 30.03 µM",-36.86%
NC(=O)c1ccc(CN2C(=O)C3(CCNCC3)Nc3ccccc32)cc1,Percent Effect,"30 µM, 30.03 µM",8.328%
O=C(O)C(F)(F)F.O=C(O)C(F)(F)F.c1cc(CN2Cc3nccn3CC(Cn3cncn3)C2)ccn1 (centres undefined),Percent Effect,"30 µM, 30.03 µM",-13.09%
CNC(=O)CN1CCc2c(CNc3nccs3)n[nH]c2C1.O=C(O)C(F)(F)F,Percent Effect,"30 µM, 30.03 µM",-11.16%
Cc1cc(N(C)CC2COc3ccccc3O2)nc(N)n1 (centres undefined),Percent Effect,"30.3 µM, […]",-9.48%
CCN1CC(CN(C)c2cc(C)nc(N)n2)Oc2ccccc21 (centres undefined),Percent Effect,"30.3 µM, […]",98.13%
Cc1cc(N(C)CC2COc3ccccc3O2)nc(C)n1 (centres undefined),Percent Effect,"30.3 µM, […]",-13.97%
CC(C)CS(=O)(=O)N1C[C@H]2C[C@H](C(=O)Nc3cccnc3)[C@@H](C1)O2,Percent Effect,"30 µM, 30.03 µM",-5.396%
COCCO[C@H]1CCN(c2ccc(C)nn2)[C@H]1Cc1cccnc1.O=C(O)C(F)(F)F.O=C(O)C(F)(F)F,Percent Effect,"30.3 µM, […]",-12.33%
COc1cc(N2C[C@@H]3COC[C@]3(COc3ccccn3)C2)ncn1.O=C(O)C(F)(F)F.O=C(O)C(F)(F)F,Percent Effect,"30.3 µM, […]",-11.8%
COc1ccccc1CN1C[C@@H]2COC[C@]2(COCc2ccncc2)C1.O=C(O)C(F)(F)F.O=C(O)C(F)(F)F,Percent Effect,"30 µM, 30.03 µM",59.56%
COc1cc(N2C[C@@H]3COC[C@]3(COCc3ccccn3)C2)ncn1.O=C(O)C(F)(F)F.O=C(O)C(F)(F)F,Percent Effect,"30 µM, 30.03 µM",-23.44%
COc1ccccc1CN1C[C@@H]2COC[C@]2(COc2cccnc2)C1.O=C(O)C(F)(F)F.O=C(O)C(F)(F)F,Percent Effect,"30 µM, 30.03 µM",-13.45%
Fc1cccc(CN2C[C@@H]3COC[C@]3(COCc3ccncc3)C2)c1.O=C(O)C(F)(F)F.O=C(O)C(F)(F)F,Percent Effect,"30 µM, 30.03 µM",-8.118%
COc1cc(N2C[C@@H]3COC[C@]3(COc3ncccc3F)C2)ncn1.O=C(O)C(F)(F)F.O=C(O)C(F)(F)F,Percent Effect,"30 µM, 30.03 µM",51.8%
N#CC1(C(=O)N2C[C@H]3CC[C@@H]2CN(Cc2cscn2)C3)CCOCC1,Percent Effect,"30 µM, 30.03 µM",-52.3%
Cc1nn(C)c(C)c1C1CCCN1CC(=O)Nc1nccs1 (centres undefined),Percent Effect,"30.3 µM, […]",-4.403%
CNC(=O)[C@@H]1C[C@H]2CN(Cc3csc(C)n3)C[C@H]2N1C(C)C.O=C(O)C(F)(F)F.O=C(O)C(F)(F)F,Percent Effect,"30.3 µM, […]",4.031%
Cc1nc(C(=O)N2CCN(c3ccc(Cl)c(Cl)c3)CC2)cs1,Percent Effect,"30.3 µM, […]",12.74%
Cc1nccc([C@H]2C[C@@H]3CCN(S(=O)(=O)C4CC4)C[C@H]3O2)n1,Percent Effect,"30.3 µM, […]",-36.22%
Cc1nccc([C@H]2C[C@@H]3CCN(S(C)(=O)=O)C[C@H]3O2)n1,Percent Effect,"30.3 µM, […]",-74.86%
Cc1nccc([C@@H]2C[C@@H]3CCN(S(C)(=O)=O)C[C@H]3O2)n1,Percent Effect,"30 µM, 30.03 µM",53.53%
CCNC(=O)Nc1ccc(N2CCC(OC)CC2)c(C(F)(F)F)c1,Percent Effect,"30 µM, 30.03 µM",-0.4307%
COc1ccc(CN2CCc3[nH]nc(C(=O)N(C)C)c3C2)cc1.O=C(O)C(F)(F)F,Percent Effect,"30.3 µM, […]",4.36%
COc1ccc(F)c(CN(CCCn2ccnc2)Cc2ccc(C)s2)c1.O=C(O)CC(O)(CC(=O)O)C(=O)O,Percent Effect,"30.3 µM, […]",-24.6%
CN(CC(=O)NC(Cc1ccsc1)c1cccnc1)Cc1cccnc1.Cl (centres undefined),Percent Effect,"30.3 µM, […]",-0.9311%
CN(Cc1nnc(C2CC2)o1)C(c1ccc(F)cc1)c1cccnc1 (centres undefined),Percent Effect,"30 µM, 30.03 µM",-93.52%
CC(C)c1nnc(CN(C)C(c2ccc(F)cc2)c2cccnc2)o1 (centres undefined),Percent Effect,"30 µM, 30.03 µM",-53.44%
CC(C)c1noc(CN(C)C(c2ccc(F)cc2)c2cccnc2)n1 (centres undefined),Percent Effect,"30 µM, 30.03 µM",70.75%
Cc1noc(NCc2cc(F)ccc2F)n1,Percent Effect,"30.3 µM, […]",50.55%
Cc1noc(NCc2cn(C)nc2-c2ccncc2)n1,Percent Effect,"30 µM, 30.03 µM",-13.42%
Cc1noc(CS(=O)(=O)c2cc(F)ccc2F)n1,Percent Effect,"30.3 µM, […]",-4.369%
CC(C)(C)c1nnc(NCc2ccc(F)cc2)o1,Percent Effect,"30 µM, 30.03 µM",-100%
Cc1noc(NCc2ccc(F)cc2F)n1,Percent Effect,"30.3 µM, […]",72.2%
Cc1noc(NCc2ccc(F)cc2)n1,Percent Effect,"30.3 µM, […]",55.37%
COCc1cc(NCc2cc(F)ccc2F)n2nccc2n1,Percent Effect,"30 µM, 30.03 µM",-36.1%
Cc1noc(NCc2cn(C)nc2-c2cccnc2)n1,Percent Effect,"30 µM, 30.03 µM",-14.18%
Cc1nnc(NCc2ccc(F)cc2)o1,Percent Effect,"30 µM, 30.03 µM",-52.4%
Cc1occc1C(=O)N1CCc2c(CNS(C)(=O)=O)cncc2C1.Cl,Percent Effect,"30.3 µM, […]",-7.203%
CN(C)C[C@]12COC[C@H]1CN(C(=O)Cc1ccc3c(c1)OCO3)C2.O=C(O)C(F)(F)F,Percent Effect,"30 µM, 30.03 µM",24.04%
Cn1ncc2c(NC3CCSC3)nc(-c3ccncc3)nc21 (centres undefined),Percent Effect,"30.3 µM, […]",38.84%
CC(=O)N1CCN(Cc2cccs2)CC2(CC(=O)N(C)C2)C1.O=C(O)C(F)(F)F (centres undefined),Percent Effect,"30.3 µM, […]",-45.81%
CN1CC(=O)N(c2ccsc2)CC12CCN(C(=O)c1cccn1C)C2.O=C(O)C(F)(F)F (centres undefined),Percent Effect,"30 µM, 30.03 µM",-33.31%
Cc1noc([C@@H]2CCO[C@@H]3CCN(Cc4ccc(C)s4)C[C@@H]32)n1.O=C(O)C(F)(F)F,Percent Effect,"30 µM, 30.03 µM",1.711%
O=C(O)C(F)(F)F.O=C(O)c1c(-c2cncnc2)ncc2c1CCN(CC1CCOC1)C2 (centres undefined),Percent Effect,"30.3 µM, […]",-18.52%
CCn1ncc2c1C(COCC1CC1)CN(c1ccncn1)C2.O=C(O)C(F)(F)F.O=C(O)C(F)(F)F (centres undefined),Percent Effect,"30 µM, 30.03 µM",-5.077%

# — ChEMBL document CHEMBL3988442, “University of Dundee, Small-Polar-MMV Screening Library” (2021)
